Rows were chosen to be rich in hits. Some 4.7% of all compounds tested hit in one or more screens of this group.
SKKanGAS inh – S. pyogenes SKKanGAS growth inhibitors in kanamycin, primary screen, streptokinase expression inhibitor project, SKKanGAS strain, BacTiter-Glo luminescence; 6 h; inhibition, % at 7.5 µM; hit rate 1.3% among 300,000;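 active = mean replicate score, as percent of positive control median, at least 50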;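 note: strain carries kanamycin resistance gene driven by streptokinase promoter and grows in 40 µg/ml kanamycin; loss of luminescence reflects streptokinase promoter inhibition or plain growth inhibition; 0% = median of DMSO wells and 100% = positive control at its reference dose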
Calb FLC – C. albicans growth inhibition with fluconazole, primary screen, CaCi-2 strain, Alamar Blue fluorescence | C. albicans CaCi-2 (fluconazole-resistant clinical isolate) + fluconazole, 48 h | growth inhibition, % (test concentration not listed) | hit rate 0.57% among 300,000;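 active = growth inhibition above about 58% in most replicates, limit read from the data, passing the limit was not always enough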;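 note: all wells also contain fluconazole at 8 µg/ml as a sub-toxic cotreatment; 0% = median of DMSO wells and 100% = median of geldanamycin control wells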
tim23-1 inh – growth inhibitors of tim23-1 mutant yeast, primary screen, luminescence, uHTS. hit rate 1.3% among 330,000. S. cerevisiae tim23-1 growth, BacTiter-Glo luminescence, 24 h. inhibition, % at 20 µM;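 active = growth inhibition of the mutant yeast at or above 50%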;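 note: temperature-sensitive mutant grown at 25 °C; plate controls were DMSO-treated mutant yeast for no effect and medium wells lacking yeast for full effect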
PfHsp90 yeast 2 – growth inhibition of PfHsp90-expressing yeast, primary screen, antimalarial PfHsp90 inhibitor project, S. cerevisiae, BacTiter-Glo luminescence, single point, set 2; BacTiter-Glo ATP, 48 h; yeast lacking PDR1 and PDR3 efflux regulators; inhibition, % at 9.4 µM; hit rate 0.32% among 310,000;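 active = every replicate shows inhibition above about 80%, whatever the replicate mean, limit read from the data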;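 note: 0% = DMSO neutral controls and 100% = 20 µM radicicol positive controls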
TIM10 inh – growth inhibitors of isogenic TIM10 control yeast, primary screen, counter-screen for tim10-1 yeast inhibitor project, luminescence, uHTS. S. cerevisiae TIM10 strain growth, BacTiter-Glo luminescence, 24 h. inhibition, % at 10 µM. hit rate 1.4% among 330,000;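 active = inhibition of 40% or more at the single tested concentration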;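 note: wild-type TIM10 isogenic control strain grown at permissive 25 °C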
tim10-1 inh – growth inhibitors of tim10-1 mutant yeast, primary screen, luminescence, uHTS. inhibition, % at 20 µM. hit rate 2.2% among 330,000. S. cerevisiae tim10-1 ts strain growth, BacTiter-Glo, 24 h;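 active = inhibition of at least 40%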;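 note: mutant grown at 25 °C; 0% = DMSO wells with yeast and 100% = wells holding no yeast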
tim10-1 confirm – growth inhibitors of tim10-1 mutant yeast, confirmation, single concentration, luminescence, S. cerevisiae; hit rate 56% among 7,400; shares compounds with tim10-1 inh; S. cerevisiae tim10-1 ts strain growth, BacTiter-Glo, 24 h; inhibition, % at 20 µM;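 active = inhibition of yeast growth at or above a set limit in either of two repeat tests at 20 µM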;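 note: tim10-1 mutant grown at permissive 25 °C to find synthetic lethal compounds; 0% = DMSO yeast wells and 100% = medium wells without yeast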
* = called active by the depositor; nt = not tested or not shown.

SMILES	SKKanGAS inh	Calb FLC	tim23-1 inh	PfHsp90 yeast 2	TIM10 inh	tim10-1 inh	tim10-1 confirm
CC(/C=C1\SC(=S)N(NC(=O)c2ccc(C)cc2)C1=O)=C\c1ccccc1	5	-39	2	nt	11	9	nt
O=S(=O)(c1ccc(N2CCC(c3ccc(Cl)cc3)=N2)cc1)N(CCO)CCO	4	36	37	-5	27	55*	48*
COc1ccc(NC(=O)Nc2cc3oc4ccccc4c3cc2OC)cc1	7	4	4	17	20	20	nt
O=S(=O)(NCc1ccc(F)cc1)c1ccc2c(c1)OCCO2	-3	-9	37	nt	28	53*	37*
CC(=O)c1ccc(OC(=O)CCNC(=O)c2ccccc2)cc1	nt	nt	21	-44	8	2	nt
CC(C)(C)N(Cc1ccccc1)C(=O)c1ccc(Cl)cc1[N+](=O)[O-]	-2	2	35	-1	31	43*	29*
Nc1sc(-c2ccccc2)c(Cc2ccccc2)c1C(=O)O	12	11	19	-7	20	53*	35*
Cc1ccc(S(=O)(=O)NCCN2CCOCC2)s1	4	5	-14	-2	2	-4	nt
S=c1[nH]c(-c2ccc(Cl)cc2)cs1	2	24	33	-10	12	48*	17
O=C(c1ccc(Cl)cc1)N1CCN(S(=O)(=O)/C=C/c2ccccc2)CC1	nt	nt	42	-10	20	46*	22
O=C(Nc1cc(S(=O)(=O)N2CCOCC2)ccc1N1CCCCC1)c1ccccc1	nt	nt	31	nt	13	16	nt
CC(C)(C)NC(=O)C(c1ccncc1)N(Cc1ccco1)C(=O)c1ccc(-c2ccccc2)[nH]1 (stereo unspecified)	-4	10	35	nt	25	52*	42*
COCOc1cc(O)c(C(=O)/C=C/c2ccccc2)c(OCOC)c1	-2	2	43	nt	37	50*	41*
CCOc1cc(/C=C2\N=C(SC)SC2=O)cc([N+](=O)[O-])c1OC(C)=O	8	-6	46	26	15	42*	26
CCN1CCN(CCCNC(=O)c2cc3cc4ccc(OC)cc4nc3o2)CC1	4	16	39	-33	11	16	nt
Cc1ccccc1NC(=S)N(Cc1ccccn1)Cc1ccccc1Cl	-4	-17	36	-4	27	45*	34*
CCc1ccc(OCC(=O)Oc2ccc([N+](=O)[O-])cc2)cc1	-3	-10	-2	4	4	-16	nt
Cc1ccc(S(=O)(=O)N/N=C\C=C\c2ccccc2)cc1	-19	-14	25	6	9	13	nt
C/C(=N\N(C)C)C1=C(O)c2ccccc2C1=O	0	6	22	-11	5	8	nt
COCCN(C(=O)CSc1cc(C)c2ccccc2n1)c1c(N)n(CC(C)C)c(=O)[nH]c1=O	nt	nt	11	nt	14	1	nt
COc1cccc(N=C2CC(C)(C)CC(=O)/C2=C(/O)c2ccccc2)c1	11	8	38	-23	13	43*	23
COc1ccc(NC(=O)c2nc(S(=O)(=O)Cc3cccc(C)c3)ncc2Cl)c(OC)c1	3	2	35	-8	19	32	nt
O=C(CN1C(=O)/C(=C\c2cccc(Br)c2)Oc2ccccc21)NCCCN1CCOCC1	-10	23	32	-4	21	44*	26
O=C1CC(=C2c3ccccc3-c3ccccc32)C(=O)N1CCN1CCN(c2cccc(Cl)c2)CC1	0	-13	10	-53	0	41*	24
